We go through 66 compounds from PubChem BioAssay AID624330 (Southern Research Specialized Biocontainment Screening …, 2012).

The campaign covered roughly 340,000 compounds. About 2,100 (0.62%) were called active.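 The calls were made as follows: active = first-screen hits whose inhibition reached a set limit at any dose in the follow-up dose series; inconclusive = inhibition above the set first-screen limit but never retested; inactive = the rest.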 Not all results are given here. Measured potencies and affinities stand elsewhere.

The target of this assay is Rac GTPase-activating protein 1 (Homo sapiens) (UniProt Q9H0H5). Description: blockers of MgcRacGAP-driven Rac1 GTP hydrolysis – biochemical, ADP Hunter fluorescence, primary and confirmatory, confirmation (AID 624330).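 Also: fluorescence reports GDP produced by GAP-driven GTP hydrolysis.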 Particulars: MgcRacGAP-stimulated Rac1 GTP hydrolysis, at 30 µM, hits give high values, GST-tagged Rac1 F28L mutant substrate.
Chain of Rac GTPase-activating protein 1 (Homo sapiens) (Q9H0H5 whole entry, looked up): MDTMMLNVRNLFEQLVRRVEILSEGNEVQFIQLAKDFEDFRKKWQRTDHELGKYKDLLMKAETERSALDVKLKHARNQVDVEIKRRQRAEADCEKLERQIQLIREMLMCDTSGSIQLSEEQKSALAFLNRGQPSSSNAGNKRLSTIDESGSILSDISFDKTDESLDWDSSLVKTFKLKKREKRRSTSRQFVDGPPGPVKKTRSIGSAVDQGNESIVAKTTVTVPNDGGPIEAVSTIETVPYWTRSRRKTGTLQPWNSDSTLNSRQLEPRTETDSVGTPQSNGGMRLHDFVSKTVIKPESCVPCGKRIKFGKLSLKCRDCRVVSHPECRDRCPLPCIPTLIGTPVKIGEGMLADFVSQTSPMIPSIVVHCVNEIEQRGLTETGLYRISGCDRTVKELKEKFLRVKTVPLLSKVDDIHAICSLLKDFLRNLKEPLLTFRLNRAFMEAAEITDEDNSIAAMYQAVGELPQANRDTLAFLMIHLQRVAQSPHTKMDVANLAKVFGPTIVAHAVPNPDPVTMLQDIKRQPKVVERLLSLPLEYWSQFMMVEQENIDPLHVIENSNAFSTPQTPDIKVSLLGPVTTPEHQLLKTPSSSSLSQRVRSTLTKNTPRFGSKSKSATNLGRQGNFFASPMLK
`Cc1ccc(S(=O)(=O)N(C)c2ccccc2C(=O)N2CCOCC2)cc1`: the inhibition was 6.35% (inactive).
The figure for `O=C(Cc1ccc(Br)cc1)NCCc1ccc(F)cc1` is 9.29% (inactive); for `COc1ccc(S(=O)(=O)NC(C)C(=O)N2CCCC2)cc1Cl` (stereo unspecified) it is 1.21% (inactive).
For the compound `CN(C)c1ccc(Nc2nc(-c3cccnc3)cs2)cc1`, the inhibition is 14.4% (inactive).
The figure for `c1ccc(-c2csc(Nc3ccccn3)n2)cc1` is 13.5% (inactive); for `COc1ccc(-c2csc(Nc3ccccc3)n2)cc1` it is 15.5% (inactive).
Turning to `Cc1ccnc(Nc2nc(-c3ccc(O)cc3O)cs2)c1`, the inhibition is 15.2% (inactive).
In the case of `Cc1ccc(-c2csc(Nc3ccccn3)n2)cc1` it was 14% (inactive).
Take `COc1cccc(Nc2nc(-c3cccnc3)cs2)c1`: the inhibition was 10.7% (inactive).
In the case of `CCOc1ccc(Nc2nc(-c3cccnc3)cs2)cc1`, the inhibition is 6.12% (inactive).
For `Cc1cccc(Nc2nc(-c3ccc(O)cc3O)cs2)n1`, the inhibition is -2.8% (inactive).
In the case of `Cc1cccc2cc(COC(=O)COc3ccccc3)c(=O)[nH]c12`, the inhibition was 12% (inactive).
As for `CCC(=O)Oc1ccc(NC(=O)CSCc2ccccc2)cc1`, the inhibition was 13.9% (inactive).
Consider `COc1ccc(CCNC(=O)COC(=O)Cc2ccccc2[N+](=O)[O-])cc1`, for which the inhibition is 3.96% (inactive).
As to `CCOC(=O)c1ccc(S(=O)(=O)N2CC(=O)Nc3ccccc32)cc1`, the inhibition was 8.64% (inactive).
On to `Cc1ccc(Nc2nc(-c3c(C)nc4ncccn34)cs2)cc1`, for which the inhibition was 11.3% (inactive).
On to `c1cncc(Nc2nc(-c3ccncc3)cs2)c1`, for which the inhibition is 6.09% (inactive).
In the case of `c1coc(CNc2nc(-c3ccncc3)cs2)c1`, the inhibition was 5.25% (inactive).
In the case of `COc1ccc(-c2csc(NCc3ccco3)n2)cc1` it was 12% (inactive); in that of `CC(=O)Nc1ccc(-c2csc(Nc3ncccn3)n2)cc1`, 7.36% (inactive); in that of `c1ccc(-c2csc(Nc3ncccn3)n2)cc1`, 0.5% (inactive).
Take `c1ccc(-c2csc(Nc3cccnc3)n2)cc1`: the inhibition is 3.24% (inactive).
As to `Cc1nc2ncccn2c1-c1csc(Nc2ccccc2)n1`, the inhibition is 11% (inactive).
As to `O=C(O)CN1C(=O)NC2(CCc3ccccc32)C1=O` (stereo unspecified), the inhibition is 2.93% (inactive).
For `Cc1noc(C)c1S(=O)(=O)N1CCCC(C(=O)NCC2CCCO2)C1` (stereo unspecified), the inhibition was 4.53% (inactive).
For `COc1ccc(NC2CCCN(C(=O)CCN3CCOCC3)C2)cc1` (stereo unspecified), the inhibition was 12.5% (inactive).
In the case of `COc1ccc(NC2CCCN(C(=O)CN3CCOC3=O)C2)cc1OC` (stereo unspecified) it was 22.5% (inactive).
As for `CC(C)c1ccc(NC2CCCN(C(=O)CCN3CCCO3)C2)cc1` (stereo unspecified), the inhibition was 2.53% (inactive).
Turning to `CC(C)c1ccc(NC2CCCN(C(=O)CCN3Cc4ccccc4C3=O)C2)cc1` (stereo unspecified), the inhibition was 4.84% (inactive).
In the case of `COc1ccc(NC2CCCN(C(=O)CCCN3CCCCC3=O)C2)cc1` (stereo unspecified), the inhibition was 29.9% (inactive).
On to `CC(C)c1ccc(NC2CCCN(C(=O)CN3CCOC3=O)C2)cc1` (stereo unspecified), for which the inhibition was 8.4% (inactive).
In the case of `CN1OC[C@@H]2CN(Cc3cc(Cl)cc(Cl)c3)[C@H](c3cccc(-c4ccc(C#N)cc4)c3)C[C@@H]21` it was 13.8% (inactive); in that of `COc1ccc(OCc2nnc(SCC(=O)N3CCCC3)o2)cc1`, 5.88% (inactive); in that of `CC1CN(Cc2ccccc2Cl)CC(C)O1` (stereo unspecified), 16.3% (inactive).
In the case of `O=C(COc1ccccc1[N+](=O)[O-])Nc1cccc(C(=O)Nc2ccccc2C(=O)O)c1` it was 17.3% (inactive).
In the case of `C=CCC1NS(=O)(=O)O[C@H](CCCC)[C@@H]1O` (stereo partly specified) it was -14.4% (inactive); in that of `O=C(O)CCC(=O)OCCc1cc2ccccc2c(=O)o1`, -1.63% (inactive).
Regarding `O=C(c1ccc(=O)n(Cc2ccc(Cl)c(Cl)c2)c1)N1CCOCC1`, the inhibition was 1.2% (inactive).
For the compound `CC(C)N1C(=O)CSC1c1ccc(Br)cc1` (stereo unspecified), the inhibition was 9.21% (inactive).
With `COc1ccc(/C=N/NC(=O)c2cccnc2)c2ccccc12`, the inhibition was 10.9% (inactive).
In the case of `Cc1ccccc1/C=N/NC(=O)c1cccnc1` it was 4.63% (inactive).
For `Cc1ccsc1/C=N/NC(=O)c1cccnc1`, the inhibition is 6.67% (inactive).
In the case of `O=C(N/N=C/c1cccc2ccccc12)c1cccnc1`, the inhibition was 7.15% (inactive).
`COc1ccccc1CNC(=O)CCNS(=O)(=O)/C=C/c1ccc(C)cc1`: the inhibition is -0.75% (inactive).
`COc1cc(NC(=O)c2cccnc2SC)cc(OC)c1OC`: the inhibition is 9.4% (inactive).
Turning to `Nc1ccc(Br)c2cccnc12`, the inhibition is 9.68% (inactive).
`COc1cc(NC(C)CCCN)c2ncccc2c1` (stereo unspecified): the inhibition was -2.49% (inactive).
Consider `COc1cc(N)c2ncccc2c1Cl`, for which the inhibition was 7.55% (inactive).
Take `COc1cc(N)c2ncccc2c1Br`: the inhibition was 20% (inactive).
For `COc1cc(NC(C)CCCN)c2ncccc2c1Oc1ccccc1` (stereo unspecified), the inhibition is 1.99% (inactive).
Take `CCOC(=O)N1CCN(c2ccc(N3C(=O)CCCC3=O)cc2[N+](=O)[O-])CC1`: the inhibition was 4.36% (inactive).
On to `O=C(CCNS(=O)(=O)c1ccc2[nH]c(=O)oc2c1)Nc1ccccc1`, for which the inhibition is -24.4% (inactive).
In the case of `COc1ccc(OC)c(C(C[N+](=O)[O-])c2c(C)cc3ccccn23)c1` (stereo unspecified), the inhibition was 5.52% (inactive).
With `Cc1c(N2CCCCC2)[nH]c2ccccc12`, the inhibition is 8.41% (inactive).
On to `Cc1cccc(OCC(=O)Nc2ccc(N3CCN(C(=O)c4ccco4)CC3)cc2)c1C`, for which the inhibition was 8.56% (inactive).
In the case of `Cn1c(-c2ccc(F)cc2)cnc1NCc1ccc(F)cc1` it was 16.6% (inactive); in that of `Cn1c(-c2cccc(Br)c2)cnc1NCc1cccnc1`, 29.7% (inactive).
Take `COc1cc(CNc2ncc(-c3ccc(Br)cc3)n2C)cc(OC)c1OC`: the inhibition was 29.8% (inactive).
Take `Cn1c(-c2ccc(F)cc2)cnc1NCc1cccc(F)c1`: the inhibition was 9.97% (inactive).
Regarding `Cn1c(-c2ccc(Br)cc2)cnc1NCc1cccnc1`, the inhibition was 18.7% (inactive).
Turning to `Cn1c(-c2ccc(Br)cc2)cnc1NCc1ccc(C#N)cc1`, the inhibition was 21.2% (inactive).
`C[C@H](CO)N1C[C@H](C)[C@@H](CN(C)S(=O)(=O)c2ccc(F)cc2)Oc2c(NC(=O)Cc3ccccc3)cccc2C1=O`: the inhibition was 9.78% (inactive).
The figure for `CCCc1nc2ccccc2c(=O)n1NC(=O)c1c(O)c2ccccc2n(C)c1=O` is -1.3% (inactive).
With `O=C1Nc2ccccc2C1=Nc1ccc(F)cc1`, the inhibition was 6.47% (inactive).
On to `Cc1ccc(N=C2C(=O)Nc3ccccc32)cc1C`, for which the inhibition was 1.21% (inactive).
For the compound `COc1cccc(NC(=O)C(c2ccccc2)N2CCNC(=O)C2)c1` (stereo unspecified), the inhibition is -3.03% (inactive).

Broadly, the inhibition is the drop in the measured response relative to a control, in per cent.
